# KB-3-1 tox: kills parental KB-3-1 adenocarcinoma cells. KB-3-1 viability, CellTiter-Glo ATP luminescence, 72 h. AID 1347075. Potency, µM (series often up to 46.1 µM), actives largely listed as cytotoxic. 400,000 compounds, 1.4% hits; note: potency is the fitted concentration of half-maximal effect; % is set by controls: 0 for no effect and ±100 for the full control effect; nearly all actives have a fitted effect of over 60% in size
#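 Viability of parental KB-3-1 cells, measured by CellTiter-Glo luminescence, followed a 72 h incubation at 37 °C with pinned compounds in phenol-red-free DMEM containing 10% FBS.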
# SW480 rereplic: DNA re-replication induction in SW480 cells; SW480 DNA re-replication, Hoechst DNA content imaging, 48 h; Potency, µM (titrated, usually from 46.1 µM), without a hit: at the top dose re-replication activation, usual class: activators; 340,000 compounds, 1.8% hits; AID 624297; note: potency is the fitted concentration of half-maximal effect; % of control where 0% means no effect; nearly all actives have a fitted effect of over 55% in size
#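 Cells (250 per well) received 23 nL compound or DMSO by pin tool and were kept 48 hr at 37 C, 5% CO2. Nuclei were then stained with Hoechst for 40 min and scanned for DNA content.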
# IL-1B inflam inh: inflammasome signaling inhibition, IL-1 beta readout; AID 743279; THP-1 LPS/ATP IL-1B secretion, AlphaLISA, 16 h; stronger effect = lower value; 360,000 compounds, 4.7% hits; activity change, % at 57.5 µM; in the data active = activity change below about -50%; inconclusive = mostly about -30% to -49%; note: % is set by controls: 0 for no effect and ±100 for the full control effect
#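 Secreted IL-1B measured by AlphaLISA bead assay after 16 h compound exposure of THP-1 cells; compounds (final up to 57.5 uM) added 1 h before LPS (250 ng/mL) and ATP (1.25 mM) stimulation; lower signal means less secretion.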
# KB-V1 MDR tox: kills drug-selected multidrug resistant KB-V1 cells. KB-V1 MDR cells viability, CellTiter-Glo, 72 h. Potency, µM (highest dose often 46.1 µM), most hits filed as cytotoxic. 400,000 compounds, 3.4% hits; note: potency is the fitted concentration of half-maximal effect; % is set by controls: 0 for no effect and ±100 for the full control effect; nearly all actives have a fitted effect of over 60% in size
#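 qHTS viability screen in drug-selected KB-V1 MDR cells: 72 h compound treatment at 37 degrees C, ATP luminescence end point.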
# MCF10A rerep: DNA re-replication induction in MCF 10a cells; MCF 10A DNA re-replication, Hoechst nuclear intensity, 48 h; Potency, µM (series often up to 46.1 µM), without a hit: at the highest dose activity, positive = re-replication, most hits filed as activators; 350,000 compounds, 2.9% hits; note: potency is the fitted concentration of half-maximal effect; % of control where 0% means no effect; nearly all actives have a fitted effect of over 50% in size
# * hit, by the source's call; i = inactive; ? = inconclusive; nt = no result given; ! = a repeat was not active. This is a sample that favours compounds with a hit; in the whole collection about 9.9% have one here. Unless noted, calls come from the whole dose curve; as a rule, active = well fitted curve in the direction sought with a large enough effect; inconclusive = small, poorly fitted or top-dose-only effect, or another doubt; inactive = no such curve, though single readings can be large; an effect the other way counts as inactive or inconclusive.
SMILES,KB-3-1 tox,SW480 rereplic,IL-1B inflam inh,KB-V1 MDR tox,MCF10A rerep
CCn1c(SCc2ccc(C#N)cc2)nnc1-c1cccc(Cl)c1,i,-4%,-73*,?,-6%
COc1cc(Cl)c(C)cc1NC(=O)Cn1c(C)c2cnn(-c3ccccc3)c(=O)c2c1C,i,nt,nt,?,nt
O=[N+]([O-])c1ccc(Cl)c(S(=O)(=O)Nc2cccc(-c3ccc(N4CCCC4)nn3)c2)c1,i,-1%,?,i,10%
CCOc1cc(S(=O)(=O)n2cnc(C)c2)ccc1Cl,i,-16%,2,i,-9%
Cc1cccc(OCCCC(=O)Nc2nc3ccccc3[nH]2)c1,?,15%,-1,21µM*,9%
CC1(C)Cc2c(c(N3CCCC3)nc3sc4c(N5CCN(CCO)CC5)ncnc4c23)CO1,i,?,-61*,?,1%
Cc1ccc(CNCc2ccccc2Cl)s1,i,nt,nt,i,nt
COC(=O)c1ccc2c(=O)[nH]c(COC(=O)c3c(-c4ccccc4)noc3C)nc2c1,i,-11%,11,i,18%
CCOC(=O)c1cnc2c(ccc3ccccc32)c1Nc1ccc(OC)c(OC)c1,7.3µM*,nt,nt,?,nt
Cc1nnc(NC(=O)c2nc(S(=O)(=O)Cc3ccccc3)ncc2Cl)s1,10µM*!,1%,-103*,?,?
COCCNC(=S)N/N=C(\C)c1ccc(Cl)s1,i,5%,-96*,i,10%
O=C(Nc1cccc(NC(=O)c2ccco2)c1)c1cccc(Br)c1,i,-8%,-61*,?,7%
C1CCCCCC(NCCN2CCNCC2)CCCCC1,16µM*,?,?,?,?
CC(C)(C)c1cc(Cl)ccc1OCCn1ccnc1,i,2%,-53*,i,20%
O=[N+]([O-])c1ccc(N=Nc2c(O)[nH]c3ccc(F)cc23)cc1,?,?,-10,?,7.3µM*
CC1(C(=O)N2Cc3ccccc3C2)CCN1C(=O)C1(c2ccccc2)CC1 (centres undefined),i,nt,18,i,nt
CCCC(C(=O)Nc1ccc(S(=O)(=O)N2CCOCC2)cc1)c1ccccc1 (centres undefined),i,0.23µM*,?,i,?
C/C(=N\Nc1ccc([N+](=O)[O-])cc1)c1ccc(-n2nncc2C)cc1,i,?,?,?,?
OCCNc1ncnc2c1nnn2Cc1ccccc1Cl,i,nt,-5,i,nt
CCOC(=O)c1ccc(NC(=O)C2CCCN(c3ccc(Sc4ccc(C)cc4)nn3)C2)cc1 (centres undefined),i,nt,nt,i,nt
CCOC(=O)C1CCN(C(=O)CCNS(=O)(=O)c2ccc3c(c2)CCN3C(=O)CC)CC1,i,-27%,39,i,14%
CN(C)CCCN(C(=O)c1cc(-c2cccs2)nc2ccccc12)c1nc2ccc(F)cc2s1,i,?,-59*,?,?
COc1ccc(N(C)S(=O)(=O)c2cccc(C(=O)NC3CCCCCC3)c2)cc1,i,26%,-55*,?,?
Cc1ccc(C(=O)NNC(=S)NC(=O)c2ccc(Cl)cc2)cc1,?,?,70,i,?
O=C(NNC(=O)c1ccc(Cl)s1)c1csc(N2CCOCC2)n1,i,7%,-7,i,?
Cc1ccc(-n2nc(C)c3c(C)c(CCC(=O)Nc4ccc(CN5CCCC5)cc4)c(C)nc32)cc1,i,?,-86*,i,26µM*
Fc1ccc(CNCCC(Cc2ccccc2)c2ccco2)cc1 (centres undefined),?,3%,-80*,?,1%
CCc1cc(C(=O)N(C)CC(=O)Nc2c(Cl)cccc2Cl)sc1C,i,3%,-7,18µM*,19%

# Source: PubChem BioAssay (National Center for Advancing Translational Sciences (NCATS))
